Results filed as inconclusive are left out. Activity calls are given as the source filed them. Calls follow the shape of the dose curve; as a rule, active = well fitted activation curve with a large enough effect in the repeat runs; inconclusive = weak or mixed curves, or effect the other way; inactive = no such curve, though single readings can be large or run the other way.
Assay: qHTS assay to identify small molecule agonists of the estrogen related receptor signaling pathway with the pleiotropic PPARgamma coactivator (PGC) from Tox21 10K library (AID 1224842); also: nearly all actives have a fitted effect of over 15% in size
Settings: PGC/ERR reporter cell line, luciferase ONE-Glo, 18 h; series mostly up to 92.4 µM
Description: National Center for Advancing Translational Sciences [NCATS] NIH Chemical Genomics Center [NCGC] U.S. Environmental Protection Agency [EPA] National Institutes of Environmental Health Sciences [NIEHS] National Toxicology Program [NTP] Assay overview: Estrogen related receptors (ERRs), the first orphan nuclear receptors discovered, play an important role in the control of cellular energy metabolism. ERRs are required for high-energy production in response to the environmental challenges. The pleiotropic PPARgamma coactivator (PGC) is a major partner of ERR and a key regulator in energy homeostasis. Together they have been implicated in the etiology of metabolic disorders such as Type 2 diabetes and metabolic syndrome. ERR-alpha was also identified as an adverse marker for breast cancer progression; ERR-alpha-positive tumors have a poor prognosis. To screen and to identify environmental compounds that perturb the PGC/ERR signaling pathways could provide valuable information for potential therapeutic or preventive measures in the treatment of metabolic disease. For identifying PGC/ERR agonists, PGC/ERR cell line (provided by NTP) has been used to screen Tox21 10K library.
Assay Protocol Summary: The PGC/ERR cells were dispensed at 2,000 cells/5 ul/well in 1536-well white plates using a Multidrop dispenser. After the assay plates were incubated at a 37 C/5% CO2 incubator for 6 hours, 23 nL of compounds dissolved in DMSO, positive and negative controls or DMSO only was transferred to the assay plate by a pin tool. The plates were incubated at 37 C for 18 hours. 4 ul/well of One-Glo reagent was added into the assay plates using a Flying Reagent Dispenser. After 30-minute incubation at room temperature, the luminescence intensity in the plates was measured using a ViewLux plate reader.
In the case of `CC(C)(O)C#CC(C)(C)O`, the outcome is reported as “inactive”. With `N[C@H]1CN(c2c(F)cc3c(=O)c(C(=O)O)cn(C4C[C@H]4F)c3c2Cl)CC12CC2` (stereo not given in full) the outcome was “inactive”. With `CC1(C)C(O)C(C)(C)C1O` (stereo not given) the outcome was “inactive”. In the case of `O=[N+]([O-])c1ccc(F)cc1F`, the outcome is reported as “inactive”. For `NC(=O)c1ccc([N+](=O)[O-])cc1`, the outcome was “inactive”. In the case of `Cn1cc(S(C)=O)c(=O)c2ccc(F)cc21` (stereo not given), the outcome is reported as “inactive”. With `CCCCCCCCCCCCCC=O` the activation was -0.504% [at 8.39 µM] (inactive). For `C=C(C)CS(=O)(=O)O`, the outcome was “inactive”. For `CC/C=C\CCOC(C)=O`, the outcome was “inactive”. In the case of `Brc1c(NC2=NCCN2)ccc2nccnc12`, the outcome is reported as “inactive”. For `O=S(O)CO`, the outcome was “inactive”. With `CCOC(=O)CCC(C)=O` the outcome was “inactive”. With `O=C(O)CCCc1ccccc1` the outcome was “inactive”. With `CCCCCOC(=O)CCCCC` the outcome was “inactive”. For `Cc1sccc1Br`, the outcome was “inactive”. With `O=C(O)COc1nn(Cc2ccccc2)c2ccccc12` the outcome was “inactive”. In the case of `CC(=O)OC/C=C(\C)CC/C=C(\C)CCC=C(C)C`, the outcome is reported as “inactive”. In the case of `C=CCCCCCCCCC=O`, the outcome is reported as “inactive”. For `CC(C)NC(=O)NC(C)C`, the outcome was “inactive”. In the case of `N#Cc1ccc(C2CCCc3cncn32)cc1` (stereo not given), the outcome is reported as “inactive”. For `CC(C)(CC(=O)O)C(=O)O`, the outcome was “inactive”. With `CCO/C([O-])=N/c1c[n+](N2CCOCC2)no1` the outcome was “inactive”. For `O=C(c1ccccc1)C1CCCCC1`, the outcome was “inactive”. For `O=C(O)CN(CCOCCOCCN(CC(=O)O)CC(=O)O)CC(=O)O`, the activation was -0.694% [at 0.349 µM] (inactive). For `CCCCCCCCS(=O)(=O)Cl`, the outcome was “inactive”. With `CC(=O)c1ccccc1O` the outcome was “inactive”. In the case of `COCCCOCCCOC`, the outcome is reported as “inactive”. In the case of `CCCCOCCOCCOCCCC`, the outcome is reported as “inactive”. For `CCCCCCCCCCCCN(CCCCCCCCCCCC)CCCCCCCCCCCC`, the outcome was “inactive”. In the case of `FC(F)OC(Cl)C(F)(F)F` (stereo not given), the outcome is reported as “inactive”. With `O=C[C@H](O)[C@@H](O)[C@H](O)[C@H](O)CO` the outcome was “inactive”. With `C1OCOCO1` the outcome was “inactive”. In the case of `COC(=O)c1c(Cl)c(Cl)c(C(=O)OC)c(Cl)c1Cl`, the outcome is reported as “inactive”. With `O=C(O)Cc1ccc(CCNS(=O)(=O)c2ccc(Cl)cc2)cc1` the outcome was “inactive”. With `C[C@H](NC(CCc1ccccc1)C(=O)O)C(=O)N1CCC[C@H]1C(=O)O` (stereo not given in full) the outcome was “inactive”. For `COC(=O)C1=C(C)NC(C)=C(C(=O)OC)C1c1ccccc1[N+](=O)[O-]`, the outcome was “inactive”. In the case of `NC(=O)Nc1ccccc1`, the outcome is reported as “inactive”. For `CCO[Si](CCC1CCC2OC2C1)(OCC)OCC` (stereo not given), the outcome was “inactive”. With `N[C@H](C(=O)O)c1ccc(O)cc1` the activation was 0.319% [at 19 µM] (inactive). With `CC1(C)CO[C@@H](CC(=O)O)CN1` the outcome was “inactive”.
% is scaled to controls: 0 for no effect and ±100 for the full control effect.
